S1P4 antag – antagonists of human S1P4 receptor. O95977. S1P4-expressing cells, antagonist mode, reporter read-out. inhibition, % at 4.98 µM. hit rate 0.26% among 220,000. AID 1510; in the data active = inhibition above about 29%;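 also: 0% = wells stimulated with agonist and 100% = vehicle wells without agonist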
EP2 antag – EP2 receptor (human) inhibition | P43116 | C6 glioma cells expressing human EP2, cAMP TR-FRET; cells stimulated with saturating PGE2 | inhibition, % at 25 µM | hit rate 0.52% among 260,000 | AID 1422;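 active = percent inhibition above 40 after rounding to a whole number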;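 also: rat C6 glioma host cells with rolipram phosphodiesterase inhibitor present; the protocol text gives 20 µM as final concentration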
Target sequence (P43116 whole entry, looked up): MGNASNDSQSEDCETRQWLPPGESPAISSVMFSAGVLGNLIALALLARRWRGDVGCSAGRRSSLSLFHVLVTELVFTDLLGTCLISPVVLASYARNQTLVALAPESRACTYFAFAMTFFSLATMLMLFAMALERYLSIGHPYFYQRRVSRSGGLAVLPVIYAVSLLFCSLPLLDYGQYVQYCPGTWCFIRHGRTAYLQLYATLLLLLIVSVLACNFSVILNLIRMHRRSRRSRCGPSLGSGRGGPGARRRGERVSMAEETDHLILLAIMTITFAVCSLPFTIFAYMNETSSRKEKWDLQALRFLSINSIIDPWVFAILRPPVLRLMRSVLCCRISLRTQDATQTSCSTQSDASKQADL
EP2 modulator – EP2 receptor (human) modulation. induction, % at 25 µM. AID 940. hit rate 0.83% among 260,000. EP2-expressing cells, cAMP HTRF FRET, PGE2 co-stimulation. P43116;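 active = compounds whose cAMP rise, as percent of the full-agonist control response, exceeds 60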;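 also: rat C6 glioma line stably carrying human EP2 under a CMV promoter; the protocol text gives 20 µM as final concentration; 100% = response of wells given 1 µM PGE2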
S1P3 antagonist – S1P3 (human) receptor antagonism; Q99500; CHO S1P3 NFAT-BLA reporter, FRET fluorescence, antagonist mode; inhibition, % at 4.98 µM; hit rate 0.27% among 170,000; AID 485;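 active = inhibition above the plate cutoff, the mean inhibition of test wells on that plate plus 3 SD, cut at about 28% in these data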;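 also: cells challenged with S1P at its EC80 of 0.8 µM; blue over green emission ratio from cleaved BLA substrate after 4 h stimulation; 0% = S1P-stimulated wells and 100% = unstimulated DMSO-only wells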
S1P4 ag – agonists of human S1P4 receptor; S1P4-expressing cell line, agonist reporter assay; activation, % at 4.98 µM; hit rate 0.35% among 220,000; AID 1509; in the data active = activation above about 11%;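 also: 0% = DMSO vehicle and 100% = reference agonist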
EP2 confirm – human EP2 receptor cAMP induction, negative in counter-screens; shares compounds with EP2 modulator; C6 glioma EP2 cells, cAMP HTRF induction; plus low (about EC15) PGE2 agonist; calls only at 20 µM (by protocol); hit rate 47% among 1,300;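 active = cAMP induction above 50% in the main assay while under 30% in all four parallel counter assays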;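 also: rat C6 glioma cells stably expressing human EP2 receptor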
The depositor's hits bear a star; i = inactive; nt = no result shown; + = active, no number. Sampled rows, rich in hits. Any-hit rate of the full collection: about 1.9%.

SMILES | S1P4 antag | EP2 antag | EP2 modulator | S1P3 antagonist | S1P4 ag | EP2 confirm
Cc1ccccc1-n1c(Cn2c(=O)sc3ccccc32)nnc1SCC(=O)N1CCCC1 | -3 | nt | 56 | -10 | 0 | i
Cc1cc(-c2cncnc2C2CCCN(C(=O)CCn3nc(C)cc3C)C2)on1 (centres undefined) | nt | nt | -9 | nt | nt | nt
CC(C)(C)OC(=O)N1CCC[C@H]([C@H](O)c2ccc3c(c2)OCO3)C1 | nt | 10 | -34 | nt | nt | nt
CCOC(=O)c1cccc(NC(=O)CSc2nnc(C)c(C)n2)c1 | nt | 24 | 38 | nt | nt | nt
Cc1ccc(-c2csc3ncnc(N4CCc5ccccc5C4)c23)cc1 | -14 | 4 | 70* | -10 | -1 | i
CCCc1cc(=O)[nH]c(SCC(=O)N2CCC(C(=O)OCC)CC2)n1 | 0 | 13 | 68* | nt | 1 | i
CCOC(=O)C1C(=O)N(C(=O)c2ccc(OC)cc2)CC1c1ccccc1 (centres undefined) | 1 | 10 | 28 | -13 | 0 | nt
C=CCN1C(=O)N(/C=C/C)c2cccc3cccc1c23 | -20 | 6 | 68* | -3 | -2 | +
c1ccc(CN2CCN(Cc3cccnc3)CC2)nc1 | nt | 9 | -16 | nt | nt | nt
O=C(Nc1ccccc1N1CCOCC1)c1ccc2ccccc2n1 | -11 | 7 | 70* | -7 | 0 | +
Cc1ccc(Cn2c(NCCc3ccccc3)nc3c2c(=O)n(C)c(=O)n3C)cc1 | 7 | 6 | 50 | 11 | 0 | nt
OCCC1CN(Cc2cccnc2)CCN1CCc1ccccc1 (centres undefined) | -5 | 8 | 23 | -5 | -1 | nt
Cc1ccc(C2CC2c2n[nH]c(=S)n2-c2ccc(Cl)cc2)cc1 (centres undefined) | -7 | 6 | 53 | nt | 0 | i
Nc1cc(-c2cccs2)nn(CC(=O)Nc2ccc(N3CCCC3)cc2)c1=O | nt | 6 | -12 | nt | nt | nt
O=C(NC1CCCc2c1cnn2-c1ccc(F)cc1)c1ccncc1 (centres undefined) | nt | 7 | -105 | nt | nt | nt
O=C(O)c1ccc(CNCc2cccc(Cl)c2Cl)cc1 | -13 | 7 | 68* | nt | 0 | i
CC(=O)COC(=O)c1cc(-c2ccc(C)cc2)nc2ccccc12 | -5 | 12 | -47 | 2 | 1 | nt
N#CC1=C(N)Oc2n[nH]c(-c3cccs3)c2C1c1ccc(O)cc1 (centres undefined) | nt | 13 | -27 | nt | nt | nt
CCOC(=O)C1=C(CC)OC(N)=C(C#N)C1c1ccsc1 (centres undefined) | -1 | 6 | 57 | -6 | 1 | i
COCCNC(=O)c1cn2ccc(C)cc2n1 | nt | 14 | -9 | nt | nt | nt
COc1cccc(C2(NC(=O)CCc3c(C)noc3C)CCCC2)c1 | nt | 6 | -26 | nt | nt | nt
Cc1ccc(-c2nnc(N3CCC(C)CC3)c3ccccc23)cc1 | -8 | 8 | 74* | -12 | 0 | i
CC(C)(C)C1CCc2onc(C(=O)Nc3cccnc3)c2C1 (centres undefined) | -6 | 3 | 52 | -9 | 1 | i
Oc1ccccc1C1Nc2cccc3cccc(c23)N1 | -30 | 13 | -15 | 17 | 2 | nt
CC(C)c1ccc(/C=C(\c2nc3ccccc3[nH]2)S(=O)(=O)c2ccccc2)cc1 | 24 | 9 | 7 | 10 | -1 | nt
SMILES | S1P4 antag | EP2 antag | EP2 modulator | S1P3 antagonist | S1P4 ag | EP2 confirm
CC(=O)c1cc(C(=O)Nc2ccc(Oc3ccc4c(c3)OCO4)cc2)cs1 | nt | 5 | -91 | nt | nt | nt
CCOP(=O)(c1ccccc1)c1nc(-c2ccccc2C)oc1N1CCCCC1 (centres undefined) | -5 | 5 | 70* | nt | -1 | +
CCn1c(=NC(=O)c2ccc(S(=O)(=O)N3CCOCC3)cc2)sc2cccc(OC)c21 | 2 | 15 | 68* | 16 | -2 | i
CC(=O)Nc1ccc(-n2nnnc2SCC(=O)N2c3ccccc3CCc3ccccc32)cc1 | nt | 12 | 8 | nt | nt | nt
Cc1sc(NC(=O)Cc2ccc3c(c2)OCO3)nc1-c1ccc2c(c1)CCN2C(=O)c1cccc(F)c1 | -4 | 5 | 72* | 0 | 3 | i
COC(=O)c1c(C)nc2ccccc2c1-c1ccccc1 | -2 | 6 | 89* | nt | 1 | i
O=C(c1ccco1)N1N=C(c2ccc(Br)cc2)CC1(O)C(F)(F)F (centres undefined) | -20 | 11 | 86* | -5 | 1 | +
O=[N+]([O-])c1cc(Cl)c2cccnc2c1O | -22 | 12 | -14 | -7 | 2 | nt
O=C(CCc1ccc(O)cc1)c1c(O)cc(O)cc1O | nt | 9 | -4 | nt | nt | nt
COc1cccc(C(=O)N2N=C(c3cccc(OC)c3)CC2(O)C(F)(F)F)c1 (centres undefined) | -10 | 5 | 11 | nt | 0 | nt
O=S(=O)(c1ccccc1)c1nc(-c2ccco2)oc1N1CCCCCC1 | -19 | 15 | 68* | 18 | -2 | i
Cc1cccc(-c2nc(=S)c3c(n2Cc2ccco2)CCCC3)c1 | -7 | 7 | 66* | nt | -3 | i
CSc1cc(-c2ccccc2)n(Cc2ccc(Cl)cc2Cl)c(=O)c1C#N | 9 | 9 | 22 | nt | 1 | nt
CCOc1ccc(C2=Nn3c(nnc3-c3ccccc3OC)SC2)cc1 | 25 | 7 | 74* | nt | 1 | +
Cc1cc2cc(CN(CCO)C(c3nnnn3C3CCCC3)C(C)C)c(=O)[nH]c2cc1C (centres undefined) | nt | 11 | 2 | nt | nt | nt
COc1ccccc1CNc1cc(C)ccc1C | 16 | 23 | 66* | nt | 0 | i
N#CCOc1ccc(C2Nc3c(ccc(Cl)c3Cl)C3C=CCC32)cc1 (centres undefined) | nt | 10 | 32 | nt | nt | nt
CC1CCCC(C)N1C(=O)Cn1nc(-c2ccncc2)oc1=O (centres undefined) | nt | nt | 4 | nt | nt | nt
C=CCC(=O)OCCCCCCOc1ccc(C(=O)O)cc1 | -8 | 7 | 67* | nt | -2 | i
CN1[C@@H](C(=O)NCC2CCCO2)C[C@@H](c2ccc(F)cc2)NS1(=O)=O (some centres undefined) | nt | nt | -18 | nt | nt | nt
COc1ccccc1CNC(=O)C1(c2ccc(Cl)cc2)CC1 | -4 | 8 | 69* | 6 | 1 | i
Cc1ccc(Cn2c(Cc3ccccc3)nc3ccccc32)cc1 | -32 | 4 | 80* | nt | -1 | +
Cc1ccc(CN2CCNC(=O)C2CC(=O)N(C)C(C2CC2)C2CC2)o1 (centres undefined) | -6 | 0 | 7 | -16 | 1 | nt
CCSc1cc(N2CCOCC2)nc(-c2ccc(Cl)cc2)n1 | 0 | 15 | 76* | -13 | -1 | +
